# ELG1 genotox: induces genotoxicity in HEK293T cells with luciferase-tagged ELG1; HEK293T ELG1-luciferase reporter, luminescence, 16 h; Potency, µM (top dose mostly 46 µM), for the others: at the highest dose activity change, positive = activation, most hits filed as activators; 1.3% of 330,000 active; note: % of control where 0% means no effect; nearly all actives have a fitted effect of over 60% in size
#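 Genotoxicity was scored as increased ELG1-luciferase reporter signal, measured by ONE-Glo luminescence (30 min, room temperature). Compound or vehicle exposure of the HEK293T reporter cells lasted 16 hr at 37°C.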
# SMN2 splice up: SMN2 splice variant enhancement. 2.8% of 210,000 active. HEK293 SMN2-luciferase splicing reporter, luminescence, 30-36 h. Potency, µM (top dose mostly 46.1 µM), for inactives: at the top dose activity change, positive = activation, most hits filed as activators; note: % of control where 0% means no effect; nearly all actives have a fitted effect of over 55% in size
#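 HEK293 cells carry an SMN2 minigene-luciferase reporter in which exon 7 inclusion puts luciferase in frame. Cells were seeded at 2000 cells/well, attached for 10-12 hours, then exposed to compounds for 30-36 hours at 37C before ONE-Glo luminescence.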
# NPC1 promoter act: NPC1 promoter activation; Huh7 NPC1 promoter luciferase reporter, 24 h; Potency, µM (doses to about 9.22 µM), without a hit: top-dose activation, hits mostly activators; 2.4% of 320,000 active; AID 485313; note: % of control where 0% means no effect; nearly all actives have a fitted effect of over 60% in size
#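 Luminescence read-out of NPC1 promoter-driven luciferase in stably transfected Huh7 cells; compounds delivered in DMSO and left 24 h at 37C, 5% CO2, qHTS titration format.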
# Rab9 prom act: activators of Rab9 promoter. Huh7 Rab9 promoter-luciferase reporter, luminescence, 24 h. Potency, µM (highest dose often 9.22 µM), inactives show at the top dose activation, negative = inhibition, most hits filed as activators. 2.8% of 320,000 active. AID 485297; note: % of control where 0% means no effect; nearly all actives have a fitted effect of over 60% in size
#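 Cells were plated at 1500 per well in reduced-serum medium with 10% FBS and left 2 h. Compound in DMSO was then added for 24 h at 37 °C. Reporter signal was read by luminescence after 10 min with luciferase detection reagent.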
# FLuc counter: counter-screen for miR-21 project: firefly luciferase inhibitors or activators | AID 588342 | purified FLuc, Km substrates, luminescence inhibition | 6.9% of 360,000 active | P08659 | Potency, µM (titrated, usually from 57.5 µM), inactives show at the highest dose activity change, negative = inhibition, usual class: inhibitors;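 note: plate controls were vehicle for no effect and reference inhibitor for full effect; nearly all actives have a fitted effect of over 55% in size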
# Target sequence (P08659 whole entry, looked up): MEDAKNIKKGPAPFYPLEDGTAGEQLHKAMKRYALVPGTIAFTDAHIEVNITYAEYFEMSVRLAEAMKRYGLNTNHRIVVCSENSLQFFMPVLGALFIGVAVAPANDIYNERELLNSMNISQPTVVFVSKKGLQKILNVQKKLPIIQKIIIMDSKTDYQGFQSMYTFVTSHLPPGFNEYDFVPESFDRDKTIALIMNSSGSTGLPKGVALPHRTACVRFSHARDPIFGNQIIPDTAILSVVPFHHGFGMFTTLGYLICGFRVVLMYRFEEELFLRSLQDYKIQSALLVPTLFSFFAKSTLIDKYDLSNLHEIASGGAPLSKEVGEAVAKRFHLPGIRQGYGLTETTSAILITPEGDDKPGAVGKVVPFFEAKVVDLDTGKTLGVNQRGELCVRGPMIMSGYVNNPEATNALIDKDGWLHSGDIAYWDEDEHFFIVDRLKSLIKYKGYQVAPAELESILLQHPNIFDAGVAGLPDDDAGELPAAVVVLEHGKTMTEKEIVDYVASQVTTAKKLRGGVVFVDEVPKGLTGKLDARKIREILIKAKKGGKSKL
#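 Purified P. pyralis luciferase, 10 nM final, with Km-level 10 uM D-luciferin and 10 uM ATP in 50 mM Tris acetate pH 7.5, 10 mM Mg acetate, 0.01% Tween-20, 0.05% BSA; 6-point qHTS titration about 60 µM downward; luminescence read.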
# ELG1 DNA repair: blocks ELG1-dependent DNA repair in HEK293T cells. AID 504467. Potency, µM (top dose mostly 46.1 µM), for inactives: top-dose activity change, negative = inhibition, actives largely listed as inhibitors. HEK293T ELG1-luciferase reporter, luminescence, 16 h; DNA damage induced by 5-fluorouridine. 2.3% of 330,000 active; note: % is set by controls: 0 for no effect and ±100 for the full control effect; nearly all actives have a fitted effect of over 55% in size
#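 Reporter activity after DNA damage by 5-fluorouridine is monitored. Compound-treated cells incubate 16 hr at 37 °C, then ONE-Glo is added for 30 min before luminescence reading.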
# * marks the source's active call; other numbers are inactive results; u = inconclusive; x = no result shown; [ ] = dose if it differs, or a comment. A selection: hits, their analogues and other compounds. The true share with any hit is near 9.4%. Calls come from the whole dose curve; as a rule, active = well fitted curve in the direction sought with a large enough effect; inconclusive = small, poorly fitted or top-dose-only effect, or another doubt; inactive = no such curve, though single readings can be large; an effect the other way counts as inactive or inconclusive. Potency is the fitted concentration of half-maximal effect.
SMILES,ELG1 genotox,SMN2 splice up,NPC1 promoter act,Rab9 prom act,FLuc counter,ELG1 DNA repair
CC(=O)NCCOc1ccc(C(=O)O)cc1,0%,-2%,-11%,-8%,-3%,5%
COc1ccc(Cl)cc1NC(=O)c1cnc(N2CCCCC2)c2ccccc12,x,x,x,x,7%,x
Cc1ccc(-c2noc(/C=C/c3ccccc3)n2)cc1,19%,u,u,u,9.5µM*,u
Cc1ccc(-c2cc(C(=O)Nc3cccc(S(=O)(=O)N(C)C)c3)c3ccccc3n2)o1,-9%,x,-6%,16%,9.5µM*,u
CCOc1ccc(NC(=O)COc2ccccc2)c([N+](=O)[O-])c1,u,u,u,3.5µM*,3µM*,u
CCc1ccc(CN(Cc2ccco2)c2cnc(S(C)(=O)=O)nc2C(=O)Nc2c(C)cccc2C)cc1,x,x,x,x,-6%,x
COc1ncnc2c1cnn2-c1ccccc1,x,5%,x,x,u,x
CSc1ccc(CNc2ccc(C)cc2)cc1,u,-5%,3.5µM*,4µM*,9.5µM*,u
O=C(CCSCc1ccccc1F)N1CCN(c2ccc(F)cc2)CC1,x,x,x,x,1%,x
COc1ccc(N=C2C(=Nc3ccc(OC)cc3)N(c3ccccc3)C(=S)N2C(=O)c2ccc(Cl)cc2)cc1,u,25µM*,2%,17%,u,u
N[C@@H](Cc1cc(I)c(Oc2ccc(O)cc2)c(I)c1)C(=O)O,x,0%,x,x,x,x
N#Cc1cc(C(=O)c2cc(Cl)ccc2O)cn(-c2ccccc2)c1=O,-3%,-8%,0%,-3%,2%,-13%
N/C(=N/OC(=O)c1ccccc1Cl)c1nonc1N,u,5%,20%,u,8.5µM*,0%
CCc1ccc(NC(=O)N2CCN(Cc3cc(=O)n4nc(-c5ccccc5OC)sc4n3)CC2)cc1,x,x,x,x,-4%,x
CC(C)NCc1nnc(-c2ccc(Cl)cc2)o1,9%,x,-2%,-7%,-10%,u
Cc1ccc(SCc2nc3ccccc3n2CC(=O)Nc2ccccc2)cc1,-1%,6%,-3%,4%,15µM*,-6%
Clc1ccc(OCc2noc(-c3ccsc3)n2)c(Cl)c1,u,x,2µM*,4µM*,4.3µM*,u
COc1ccc(CN(Cc2ccco2)C(=O)COc2ccccc2OC)cc1,x,-28%,x,x,-20%,x
COc1ccc(Nc2ncc(C(=O)Nc3cccc(OC)c3)c3ccccc23)cc1,x,26%,x,x,u,x
O=c1[nH]c(C2CCN(S(=O)(=O)Cc3ccccc3)CC2)nc2c1nnn2Cc1ccccc1Cl,-9%,x,-4%,-3%,2%,26µM*
CCOC(=O)C1CCCN(C(=O)CC(C)c2ccccc2)C1 (stereo not drawn),u,u,2.8µM*,2µM*,u,u
Cc1cc(C)nc(NC(=O)Nc2ccc3c(c2)OCO3)c1,u,2.5µM*,0.71µM*,0.56µM*,u,u
O=C(Nc1ccc2nc(-c3ccccn3)[nH]c2c1)C1CCCCC1,21µM*,11µM*,u,u,5.4µM*,u
COc1ccc(-c2cn3cc(C)ccc3n2)cc1OC,1µM*,4µM*,1µM*,0.63µM*,0.85µM*,u
CC1=C(C(=O)Nc2ccccc2)C(c2ccc(C)o2)n2c(s/c(=C/c3ccccc3)c2=O)=N1 (stereo not drawn),2%,-10%,-7%,9%,-4%,21µM*
SMILES,ELG1 genotox,SMN2 splice up,NPC1 promoter act,Rab9 prom act,FLuc counter,ELG1 DNA repair
CCc1nnc(SCc2nc(-c3ccccc3Cl)oc2C)c2cc3sc(C)cc3n12,x,x,x,x,5%,x
O=C(CSc1ncc(-c2ccccc2)[nH]1)Nc1cccc(Br)c1,x,-9%,x,x,u,x
COc1ccc(CCNc2nc(N3CCOCC3)nc(N3CCOCC3)n2)cc1OC,-6%,11%,-1%,-4%,2%,u
CC(C)c1cc(C(=O)N/N=C/c2c[nH]c3ccccc23)n[nH]1,5%,x,13%,16%,24µM*,14%
COc1ccc(NC(=O)c2ccccc2[N+](=O)[O-])cc1,7%,20%,13%,18%,-10%,u
COC(=O)C1(C(=O)OC)C/C=C\Cc2ccccc2[C@@H]1C[N+](=O)[O-],x,-6%,x,x,x,x
Nc1ccc(Cc2nc3c(ccc4ccccc43)[nH]2)cc1,u,11%,4µM*,4µM*,13µM*,0%
Cc1cc(C(=O)COC(=O)c2ccc[nH]c2=O)c(C)n1C,u,-28%,22%,30%,9.5µM*,u
O=C(c1ccc(C(=O)N2CCCc3ccccc32)s1)N1CCCc2ccccc21,-9%,-38%,-1%,0%,-1%,-21%
O=C1NC(c2ccc(Br)cc2)=N/C1=C/c1ccco1,u,7.1µM*,3.5µM*,2.5µM*,0.6µM*,u
COC(=O)C1=C(C(=O)OC)[C@@H]2N(Cc3ccccc3)c3ccccc3[C@@]23C[C@@H](C(=O)OC)N(S(=O)(=O)c2ccc(OC)cc2)C3=N1,x,-3%[9.22 µM],x,x,x,x

# From PubChem
